In PubChem BioAssay (NCATS):
Results filed as inconclusive are left out. Values without a mark were called inactive. The source made the active and inactive calls. The call rests on the fitted dose curve; in most records, active means well fitted activation curve with a large enough effect; inconclusive means small, poorly fitted or top-dose-only effect; inactive means no such curve, though single readings can be large or run the other way.

biological target: Cellular tumor antigen p53 (Homo sapiens) (UniProt P04637); experiment: Primary qHTS for small molecule compounds that upregulate eGFP-tagged delta133p53alpha (in N-terminal) cells. (AID 2060322); settings: NCI-H358 eGFP-delta133p53alpha fluorescence, 24 h; activation: hits give high values; further: nearly all actives have a fitted effect of over 75% in size;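 on activation: series mostly up to about 56 µM; 0% = DMSO vehicle and 100% = reference activator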
Sequence (P04637 whole entry, looked up): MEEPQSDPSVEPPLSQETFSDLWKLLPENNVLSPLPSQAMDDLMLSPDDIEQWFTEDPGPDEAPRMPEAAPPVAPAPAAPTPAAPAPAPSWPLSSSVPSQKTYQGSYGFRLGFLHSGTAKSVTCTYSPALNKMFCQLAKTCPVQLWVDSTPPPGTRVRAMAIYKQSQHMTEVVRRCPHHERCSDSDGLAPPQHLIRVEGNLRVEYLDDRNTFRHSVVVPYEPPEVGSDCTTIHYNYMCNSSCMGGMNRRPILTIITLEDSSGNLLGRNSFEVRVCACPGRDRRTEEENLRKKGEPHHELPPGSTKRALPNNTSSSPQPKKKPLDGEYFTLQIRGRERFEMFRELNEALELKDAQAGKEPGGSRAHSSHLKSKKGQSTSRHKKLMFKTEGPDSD
In short: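 NCI-H358 cells pre-induced 24 h with 10 ng/ml doxycycline for eGFP-delta133p53alpha, plated dox-free and exposed 24 h at 37C to titrated compounds. Fixed, Hoechst-stained; gated GFP peak intensity by laser scanning cytometry, normalized to DMSO (0%) and 57.5 uM 5-azacytidine (100%).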
Potency means the concentration at half of the fitted maximal effect.

Row | Compound | activation | Potency
1 | CCCN1CCCC[C@H]1C(=O)Nc1c(C)cccc1C | 9.6% | –
2 | Cc1c(I)c(=O)n(-c2ccccc2)n1C | -10.7% | –
3 | CN(C)CCN(Cc1ccsc1)c1ccccn1 | -27.6% | –
4 | Oc1c(I)cc(Cl)c2cccnc12 | -2.51% | –
5 | CC1(C)S[C@H]2[C@H](NC(=O)[C@@H](N)c3ccc(O)cc3)C(=O)N2[C@@H]1C(=O)O | -5.39% | –
6 | CCNC(=O)/C=C/c1cccc(Br)c1 | -10.9% | –
7 | [O-][n+]1ccccc1SSc1cccc[n+]1[O-] | – | 379 nM (active)
8 | OCc1cccnc1 | -5.02% | –
9 | O=C(Nc1ccc(Cl)cc1)Nc1ccc(Cl)c(Cl)c1 | 0.565% | –
10 | CCCC(=O)O[C@]1(C(=O)CCl)[C@@H](C)C[C@H]2[C@@H]3CCC4=CC(=O)C=C[C@]4(C)[C@@]3(F)C(=O)C[C@@]21C | -8.37% | –
11 | CCCCCC(N)=O | -17.5% | –
12 | CC(C)(C)NCC(O)COc1cccc2c1CCC(=O)N2 (stereo not drawn) | 28.5% | –
13 | Nc1ncnc2c1ncn2Cc1c(F)cccc1Cl | -17.6% | –
14 | c1ccc2c(c1)CCc1ccccc1N2 | 10.7% | –
15 | CN[C@@H]1[C@H](O)[C@H](NC)[C@H]2O[C@@]3(O)C(=O)C[C@@H](C)O[C@H]3O[C@@H]2[C@H]1O | 27.7% | –
16 | CCCN(CCC)S(=O)(=O)c1ccc(C(=O)O)cc1 | 8.47% | –
17 | COc1ccc(CCC(C)=O)cc1 | -5.86% | –
18 | C[C@@H]1[C@H](C)CC[C@]2(C(=O)O)CC[C@]3(C)C(=CC[C@@H]4[C@@]5(C)C[C@@H](O)[C@H](O)[C@@](C)(CO)[C@H]5CC[C@]43C)[C@@H]12 | 36.3% | –
